Test results taken from PubChem BioAssay (NCATS).
Records with an inconclusive call do not appear. Active and inactive are the calls of the source. Unless noted, calls follow the shape of the dose curve; as a rule, active = well fitted curve in the direction sought with a large enough effect; inconclusive = small, poorly fitted or top-dose-only effect, or another doubt; inactive = no such curve, though single readings can be large; an effect the other way counts as inactive or inconclusive.

Legend:
[1] = target: Cytochrome P450 3A4 (Homo sapiens) (UniProt P08684); test: qHTS Assay for Inhibitors and Substrates of Cytochrome P450 3A4 (AID 884); also: % is scaled to controls: 0 for no effect and ±100 for the full control effect; nearly all actives have a fitted effect of over 50% in size
Method in brief: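 20 nM human CYP3A4 with 25 uM Luciferin-PPXE (at KM) in 200 mM KPO4, preincubated 10 min with compound; NADPH regeneration started a 60 min RT reaction. Luciferin detected by luminescence, normalized to 57 uM ketoconazole as full inhibition.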

[2] = Confirmation and Secondary Assay for Modulators of Hemoglobin Beta Chain Splicing at IVS2 654 locus (AID 910); also: % of control where 0% means no effect
Method in brief: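 HeLa cells stably carrying EGFP interrupted by mutant beta-globin IVS2-654 intron (CMV-driven) were treated with compound for 2 days at 37C; corrected splicing was scored as total peak GFP intensity per well (488 nm excitation, 500-520 nm emission).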

[3] = Confirmation and Secondary Assay for Modulators of Hemoglobin Beta Chain Splicing at IVS2 705 locus (AID 930);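 also: HeLa cells stably expressing the EGFP-705 splicing reporter; GFP fluorescence per well restored by corrected splicing of the IVS2-705 intron in EGFP; % of control where 0% means no effect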
Method in brief: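 Read-out: total peak GFP fluorescence per well (488 nm excitation, 500-520 nm emission) by laser-scanning cytometry. Cells: HeLa EGFP-705 splicing reporter, 2 days compound exposure in Optimem/2% FCS.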

[4] = qHTS Assay for Lipid Storage Modulators (AID 1519; calls by dose curve); details: Drosophila S3 cells, BODIPY lipid droplet/cell ratio, laser cytometry, cells loaded with oleic acid; for activity change, negative = inhibition: at 57.5 µM (top of the series)
Method in brief: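 Cells seeded at 5,000 per well were treated with compounds over a concentration series and loaded with oleic acid (400 uM, as added). Lipid droplet fluorescence (488 nm excitation, 500-530 nm channel) was read by laser-scanning cytometry and normalized to 20 uM Triacsin C.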

[5] = target: DNA dC->dU-editing enzyme APOBEC-3G (Homo sapiens) (UniProt Q9HC16); test: qHTS for inhibitors of Vif-A3G interactions: Validation (AID 588379); also: 0% is about no effect
Method in brief: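 HeLa cells stably expressing Vif and A3G-eYFP, 700 cells/well, incubated overnight at 37 deg C, then exposed to compound overnight at 37 deg C. Inhibition of Vif-mediated degradation read as increased yellow fluorescence (Ex 488/Em 500-530) by laser-scanning cytometry.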

[6] = target: Estrogen receptor (Homo sapiens) (UniProt P03372); test: qHTS assay for small molecule antagonists of estrogen receptor alpha signaling (AID 588513; active = well fitted curve in the direction sought with a large enough effect in the signal ratio, with a control signal flat, not every such curve was filed as active; the % refers to the signal ratio; also: % is scaled to controls: 0 for no effect and ±100 for the full control effect)
Method in brief: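 Antagonist-mode qHTS in ER-alpha-UAS-bla HEK 293 cells: compound titration, 0.5nM estradiol for 18 h, CCF4 fluorescence, Hill-derived IC50.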

[7] = target: Estrogen receptor (Homo sapiens) (UniProt P03372); test: qHTS assay for small molecule agonists of estrogen receptor alpha signaling (AID 588514; calls by dose curve;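 also: 0% = vehicle only and 100% = reference agonist; nearly all actives have a fitted effect of over 70% in size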)
Method in brief: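 ER-alpha-UAS-bla GripTite HEK 293 cells in medium with 2% charcoal/dextran-treated FBS were treated with compound titrations at 37 C for 18 hrs; beta-lactamase reporter read by CCF4 fluorescence after 2 hrs at RT.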

[8] = target: Glucocorticoid receptor (Homo sapiens) (UniProt P04150); test: qHTS assay for small molecule agonists of glucocorticoid receptor signaling (AID 588532; active = well fitted curve in the direction sought with a large enough effect in the signal ratio, with a control signal flat; the % refers to the signal ratio;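 also: 100% = dexamethasone at 0.1 µM and 0% = DMSO only wells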); details: HeLa MMTV-bla, beta-lactamase ratio, agonist, 18 h; stronger effect = higher value; percent of dexamethasone control, DMSO zero
Method in brief: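 Stimulation of a glucocorticoid response element-driven beta-lactamase gene was measured in HeLa cells. Responses were scaled between DMSO basal and 0.1 uM dexamethasone, then fitted for half-maximal stimulation.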

[9] = target: Glucocorticoid receptor (Homo sapiens) (UniProt P04150); test: qHTS assay for small molecule antagonists of glucocorticoid receptor signaling (AID 588533; active = well fitted inhibition curve with a large enough effect in the signal ratio, with a control signal flat, not every such curve was filed as active; the % refers to the signal ratio;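 also: cells stimulated with 2 nM dexamethasone as agonist; % is scaled to controls: 0 for no effect and ±100 for the full control effect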)
Method in brief: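 Antagonist-mode qHTS: compound titrations added to GRE-bla HeLa cells, then dexamethasone 2 nM final; 18 h, 37 C. CCF4 FRET fluorescence normalized to dexamethasone and DMSO; IC50 from Hill fit.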

[10] = target: Peroxisome proliferator-activated receptor delta (Homo sapiens) (UniProt Q03181); test: qHTS assay for small molecule agonists of peroxisome proliferator-activated receptor delta signaling (AID 588534; calls by dose curve;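 also: 0% = DMSO basal wells and 100% = positive control agonist at 10 µM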)
Method in brief: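 Cell-based beta-lactamase reporter assay run in agonist mode: cells seeded and incubated 5 hrs at 37 C, compounds added and incubated 18 hrs at 37 C. CCF4 dye fluorescence read after 2 hrs at RT; EC50 and efficacy from Hill fits.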

[11] = qHTS assay for small molecule antagonists of peroxisome proliferator-activated receptor delta signaling (AID 588535; active = well fitted inhibition curve with a large enough effect in the signal ratio, with a control signal flat, not every such curve was filed as active; the % refers to the signal ratio;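 as to max response: cells co-treated with a PPAR-delta agonist as stimulator during compound exposure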); details: HEK293T PPARd-UAS-bla, beta-lactamase FRET ratio, 18 h; 460 nm channel
Method in brief: (§1)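 GeneBLAzer PPAR-delta-UAS-bla HEK293T cells in medium with 2% charcoal/dextran FBS were preincubated 5 hrs at 37 C, then given compounds, incubated 18 hrs at 37 C, and read by CCF4 beta-lactamase fluorescence; IC50 from Hill fits.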

[12] = target: Peroxisome proliferator-activated receptor delta (Homo sapiens) (UniProt Q03181); test: as above
Method in brief: as §1

[13] = target: Peroxisome proliferator-activated receptor gamma (Homo sapiens) (UniProt P37231); test: qHTS assay for small molecule agonists of peroxisome proliferator-activated receptor gamma signaling (AID 588536; active = well fitted curve in the direction sought with a large enough effect in the signal ratio, with a control signal flat, not every such curve was filed as active; the % refers to the signal ratio;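 also: 0% = DMSO basal wells and 100% = rosiglitazone at 2 µM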)
Method in brief: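 Test agents, titrated, stimulated HEK293 UAS-bla cells overnight (16 h, 37 C). Substrate CCF4 was then added for two hours at room temperature before fluorescence reading.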

[14] = target: Vitamin D3 receptor (Homo sapiens) (UniProt P11473); test: qHTS assay for small molecule antagonists of vitamin D receptor signaling (AID 588541; calls by dose curve;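 also: receptor activated by calcitriol during compound treatment; % is scaled to controls: 0 for no effect and ±100 for the full control effect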)
Method in brief: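 VDR-UAS-bla HEK293T cells (2000/well, 2% charcoal-stripped FBS) were treated with titrated compounds plus 1-alpha,25-dihydroxyvitamin D3 (50 nM or 3 nM final) for 16 h at 37 C. CCF4 beta-lactamase fluorescence was read; Hill fits gave IC50.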

[15] = qHTS assay for small molecule agonists of retinoid X receptor alpha signaling (AID 588544); details: HEK293T RXRa-UAS-bla, beta-lactamase reporter, 18 h; 530 nm emission
[16] = target: Thyroid hormone receptor beta (Homo sapiens) (UniProt P10828); test: qHTS assay for small molecule agonists of thyroid hormone receptor beta signaling (AID 588545; calls by dose curve;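 also: 0% = DMSO only and 100% = 10 nM T3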)
Method in brief: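 Efficacy and EC50 values derive from Hill fits of qHTS titration data, normalized to 10 nM T3 and DMSO-only wells. HEK 293 reporter cells were stimulated for 18 hrs at 37 C, with beta-lactamase activity measured by CCF4 fluorescence.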

[17] = qHTS assay for small molecule antagonists of retinoid X receptor alpha signaling (AID 588546; active = well fitted inhibition curve with a large enough effect in the signal ratio, with a control signal flat, not every such curve was filed as active; the % refers to the signal ratio;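 also: cells stimulated with 9-cis-retinoic acid as agonist; % is scaled to controls: 0 for no effect and ±100 for the full control effect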); details: HEK293T RXRa-UAS-bla, beta-lactamase ratio, antagonist mode; measured here: W530 green channel, cytotoxicity proxy
Method in brief: (§2)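 Beta-lactamase reporter inhibition, read as CCF4 fluorescence ratio (ex 405, em 460/530 nm) after 2 h at RT. HEK293T UAS-bla cells, 2500/well, were stimulated with 9-cis-RA at 500 or 100 nM final alongside test compound for 18 h at 37 C.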

[18] = target: Retinoic acid receptor RXR-alpha (Homo sapiens) (UniProt P19793); test: as above; details: HEK293T RXRa-UAS-bla, beta-lactamase ratio, antagonist mode
Method in brief: as §2

[19] = target: Thyroid hormone receptor beta (Homo sapiens) (UniProt P10828); test: qHTS assay for small molecule antagonists of thyroid hormone receptor beta signaling (AID 588547; active = well fitted inhibition curve with a large enough effect in the signal ratio, with a control signal flat, not every such curve was filed as active; the % refers to the signal ratio); details: TR-UAS-bla HEK293, beta-lactamase ratio, antagonist mode, 18 h
Method in brief: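 TR-UAS-bla GripTite HEK293 cells in 2% charcoal/dextran FBS medium were preincubated 4 h at 37 C, given compound (0.59 nM to 92 uM) plus 0.4 nM T3 (final) for 18 h, then CCF4 for 2 h at RT; Hill fit gave IC50.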

[20] = qHTS assay for small molecule agonists of the antioxidant response element (ARE) signaling pathway (AID 651741; active = well fitted activation curve with a large enough effect in the signal ratio; the % refers to the signal ratio; also: % of control where 0% means no effect)
Method in brief: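 ARE-bla HepG2 cells (beta-lactamase reporter under ARE control) were plated at 2,000 cells/well, preincubated 5 h at 37 C/5% CO2, then treated with DMSO-dissolved compounds for 16 h at 37 C; LiveBLAzer B/G FRET substrate added, fluorescence read after 2 h at room temperature.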

[21] = qHTS assay for small molecule activators of the p53 signaling pathway (AID 651743; active = well fitted activation curve with a large enough effect in the signal ratio, not every such curve was filed as active; the % refers to the signal ratio; also: % of control where 0% means no effect); details: HCT-116 p53RE-bla, beta-lactamase FRET ratio, 16 h; activation: stronger effect = higher value
Method in brief: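 p53RE-bla HCT-116 cells with a stably integrated beta-lactamase reporter under p53 response elements were plated, rested 5 hours at 37 C/5% CO2, then exposed to compounds in DMSO for 16 hours at 37 C. LiveBLAzer B/G FRET substrate was read after 2 hours at room temperature.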

[22] = qHTS assay for small molecule activators of the nuclear factor-kappa B (NF-kB) signaling pathway (AID 651749; active = well fitted activation curve with a large enough effect in the signal ratio; the % refers to the signal ratio; also: % of control where 0% means no effect); details: NF-kB-bla ME-180 cells, beta-lactamase FRET ratio, 16 h; activation: stronger effect = higher value
Method in brief: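 ME-180 cells stably carrying a beta-lactamase reporter under an NF-kB response element were exposed to compound or DMSO vehicle for 16 hr at 37C, 5% CO2. Pathway activation was read by FRET, since reporter expression disrupts FRET.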

[23] = qHTS assay for small molecule agonists of the antioxidant response element (ARE) signaling pathway measured by Nrf2-dependant transcriptional activity (AID 720636; active = well fitted curve in the direction sought with a large enough effect in the repeat runs; an effect the other way counts as inactive or inconclusive;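 also: HepG2 cells with an ARE-driven luciferase reporter; % of control where 0% means no effect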)
Method in brief: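 HepG2 ARE-luc reporter line, 1% dialyzed FBS; 6 hr attachment at 37 C, compound pinned in, 16 hr at 37 C/5% CO2; ONE-Glo, 30 min RT, luminescence read.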

[24] = qHTS assay for small molecule agonists of the antioxidant response element (ARE) signaling pathway measured by Nrf2-dependant transcriptional activity - cell viability counter screen (AID 720653; active = well fitted curve in the direction sought with a large enough effect in the repeat runs; an effect the other way counts as inactive or inconclusive; also: % is scaled to controls: 0 for no effect and ±100 for the full control effect); details: ARE-bla HepG2 viability, CellTiter-Glo ATP luminescence, 16 h; stronger effect = lower value
Method in brief: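 ARE-bla HepG2 cells (2,000/well) rested 5 hrs at 37C/5% CO2, then exposed to compounds in DMSO for 16 hrs. Viability was read in the same wells as intracellular ATP by luminescence, 30 min at room temperature after reagent addition.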

[25] = qHTS assay for cell viability of HEK293 cells (AID 743288); details: ATP luminescence (CellTiter-Glo), 18 h; max response: stronger effect = lower value; also: % is scaled to controls: 0 for no effect and ±100 for the full control effect; nearly all actives have a fitted effect of over 50% in size
Method in brief: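 Luminescent ATP quantitation served as the viability read-out. Cells (parental HEK293, 2,000/well) received compounds after at least 5 h at 37 C and were exposed for 18 h before a 30 min room-temperature reagent step.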

[26] = qHTS assay for cell viability of the p53RE-bla HCT-116 cell line (AID 743292); also: % is scaled to controls: 0 for no effect and ±100 for the full control effect; nearly all actives have a fitted effect of over 55% in size
Method in brief: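 Luminescent ATP quantitation (CellTiter-Glo) served as the viability read-out; reagent was added after 16 h compound exposure at 37 C and read after 30 min at room temperature. Cells: p53RE-bla HCT-116, 4,000 per well.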

[27] = target: Nuclear receptor subfamily 1 group I member 2 (Rattus norvegicus) (UniProt Q9R1A7); test: qHTS assay for small molecule activators of the rat pregnane X receptor (rPXR) signaling pathway (AID 651751; call rule not given here; also: 0% is about no effect); details: rPXR reporter cells, luciferase (One-Glo), 24 h
[28] = qHTS assay for small molecule activators of the human pregnane X receptor (PXR) signaling pathway (AID 720659; call rule not given here; also: 0% is about no effect)
[29] = measured here: cell count channel max response
[30] = measured here: lipid channel max response

Sequence of Cytochrome P450 3A4 (Homo sapiens) (P08684 whole entry, looked up): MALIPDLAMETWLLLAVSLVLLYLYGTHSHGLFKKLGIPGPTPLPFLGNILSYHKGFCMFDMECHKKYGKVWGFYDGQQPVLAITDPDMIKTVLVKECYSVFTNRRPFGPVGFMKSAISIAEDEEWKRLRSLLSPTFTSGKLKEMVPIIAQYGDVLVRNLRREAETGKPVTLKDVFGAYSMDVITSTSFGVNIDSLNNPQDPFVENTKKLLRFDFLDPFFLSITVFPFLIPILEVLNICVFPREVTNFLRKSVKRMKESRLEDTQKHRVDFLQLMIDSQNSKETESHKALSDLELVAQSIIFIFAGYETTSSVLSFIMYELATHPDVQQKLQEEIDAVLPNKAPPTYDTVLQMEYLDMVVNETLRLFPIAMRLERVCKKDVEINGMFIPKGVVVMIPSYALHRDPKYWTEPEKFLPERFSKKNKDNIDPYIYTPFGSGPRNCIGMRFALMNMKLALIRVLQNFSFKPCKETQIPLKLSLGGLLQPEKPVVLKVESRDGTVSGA
Sequence of Estrogen receptor (Homo sapiens) (P03372 whole entry, looked up): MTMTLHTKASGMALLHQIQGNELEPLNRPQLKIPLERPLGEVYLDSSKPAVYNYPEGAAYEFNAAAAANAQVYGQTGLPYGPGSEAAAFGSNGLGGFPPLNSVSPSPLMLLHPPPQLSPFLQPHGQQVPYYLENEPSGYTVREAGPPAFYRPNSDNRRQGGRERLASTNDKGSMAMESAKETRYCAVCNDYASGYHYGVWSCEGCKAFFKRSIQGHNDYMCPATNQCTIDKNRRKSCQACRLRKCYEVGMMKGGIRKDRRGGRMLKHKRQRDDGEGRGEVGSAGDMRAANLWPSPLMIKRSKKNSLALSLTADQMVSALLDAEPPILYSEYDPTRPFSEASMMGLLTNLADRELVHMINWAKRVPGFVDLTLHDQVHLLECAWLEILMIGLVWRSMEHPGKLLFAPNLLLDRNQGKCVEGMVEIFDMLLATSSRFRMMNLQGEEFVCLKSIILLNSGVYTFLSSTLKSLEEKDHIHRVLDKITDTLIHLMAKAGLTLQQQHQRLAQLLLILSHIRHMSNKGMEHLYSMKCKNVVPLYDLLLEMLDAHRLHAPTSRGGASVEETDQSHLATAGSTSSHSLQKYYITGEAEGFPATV
Sequence of Glucocorticoid receptor (Homo sapiens) (P04150 whole entry, looked up): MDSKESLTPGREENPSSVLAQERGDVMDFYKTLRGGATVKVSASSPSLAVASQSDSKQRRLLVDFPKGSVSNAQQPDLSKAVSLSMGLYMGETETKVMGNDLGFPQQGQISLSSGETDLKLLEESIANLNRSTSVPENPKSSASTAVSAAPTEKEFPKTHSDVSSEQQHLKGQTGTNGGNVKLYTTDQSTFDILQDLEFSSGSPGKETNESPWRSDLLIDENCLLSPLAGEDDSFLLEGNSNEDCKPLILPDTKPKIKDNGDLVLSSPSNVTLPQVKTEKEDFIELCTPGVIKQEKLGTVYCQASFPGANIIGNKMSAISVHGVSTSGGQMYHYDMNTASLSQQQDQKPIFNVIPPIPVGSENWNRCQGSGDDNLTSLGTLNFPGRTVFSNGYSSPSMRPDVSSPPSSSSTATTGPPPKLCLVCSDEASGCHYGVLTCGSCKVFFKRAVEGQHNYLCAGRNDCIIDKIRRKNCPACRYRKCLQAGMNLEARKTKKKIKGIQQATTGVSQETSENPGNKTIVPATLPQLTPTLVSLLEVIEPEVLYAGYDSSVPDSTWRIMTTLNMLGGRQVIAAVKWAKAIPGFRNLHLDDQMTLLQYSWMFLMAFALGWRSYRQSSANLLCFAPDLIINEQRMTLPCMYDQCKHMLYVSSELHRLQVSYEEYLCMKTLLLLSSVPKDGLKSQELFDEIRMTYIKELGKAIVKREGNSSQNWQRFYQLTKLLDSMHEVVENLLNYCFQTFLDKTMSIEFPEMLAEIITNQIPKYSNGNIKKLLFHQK
Sequence of Peroxisome proliferator-activated receptor delta (Homo sapiens) (Q03181 whole entry, looked up): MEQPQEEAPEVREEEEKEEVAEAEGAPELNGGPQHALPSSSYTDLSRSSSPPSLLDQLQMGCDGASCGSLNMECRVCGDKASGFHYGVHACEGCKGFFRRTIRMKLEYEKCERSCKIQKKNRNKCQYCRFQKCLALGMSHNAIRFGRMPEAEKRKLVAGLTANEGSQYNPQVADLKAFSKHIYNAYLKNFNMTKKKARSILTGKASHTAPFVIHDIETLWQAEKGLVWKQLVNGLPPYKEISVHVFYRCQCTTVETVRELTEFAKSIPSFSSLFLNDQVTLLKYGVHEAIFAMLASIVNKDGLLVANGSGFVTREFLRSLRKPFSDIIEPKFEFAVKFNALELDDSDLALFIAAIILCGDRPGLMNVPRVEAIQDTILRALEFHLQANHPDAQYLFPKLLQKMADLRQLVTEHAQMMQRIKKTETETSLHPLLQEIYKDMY
Sequence of Thyroid hormone receptor beta (Homo sapiens) (P10828 whole entry, looked up): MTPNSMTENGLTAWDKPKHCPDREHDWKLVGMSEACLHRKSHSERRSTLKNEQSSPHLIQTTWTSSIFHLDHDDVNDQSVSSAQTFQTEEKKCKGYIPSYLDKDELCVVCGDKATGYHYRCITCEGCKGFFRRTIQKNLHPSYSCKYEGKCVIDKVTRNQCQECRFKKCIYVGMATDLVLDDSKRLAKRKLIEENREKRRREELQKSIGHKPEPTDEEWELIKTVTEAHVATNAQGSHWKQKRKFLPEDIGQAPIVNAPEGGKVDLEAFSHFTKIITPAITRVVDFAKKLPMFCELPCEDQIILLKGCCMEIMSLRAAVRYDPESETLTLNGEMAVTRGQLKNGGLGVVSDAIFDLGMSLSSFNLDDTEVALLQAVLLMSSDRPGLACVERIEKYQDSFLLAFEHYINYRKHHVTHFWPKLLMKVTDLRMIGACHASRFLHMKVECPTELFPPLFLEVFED
Sequence of DNA dC->dU-editing enzyme APOBEC-3G (Homo sapiens) (Q9HC16 whole entry, looked up): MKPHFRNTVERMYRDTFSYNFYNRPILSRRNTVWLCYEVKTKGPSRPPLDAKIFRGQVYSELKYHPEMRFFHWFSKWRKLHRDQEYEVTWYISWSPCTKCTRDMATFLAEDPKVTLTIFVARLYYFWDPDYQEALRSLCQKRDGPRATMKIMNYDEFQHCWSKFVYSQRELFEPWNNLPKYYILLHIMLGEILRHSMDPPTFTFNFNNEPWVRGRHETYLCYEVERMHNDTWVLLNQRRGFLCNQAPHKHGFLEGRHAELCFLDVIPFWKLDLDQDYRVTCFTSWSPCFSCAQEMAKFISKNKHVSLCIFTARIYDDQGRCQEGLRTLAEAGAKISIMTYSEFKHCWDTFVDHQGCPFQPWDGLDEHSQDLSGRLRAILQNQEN
Sequence of Vitamin D3 receptor (Homo sapiens) (P11473 whole entry, looked up): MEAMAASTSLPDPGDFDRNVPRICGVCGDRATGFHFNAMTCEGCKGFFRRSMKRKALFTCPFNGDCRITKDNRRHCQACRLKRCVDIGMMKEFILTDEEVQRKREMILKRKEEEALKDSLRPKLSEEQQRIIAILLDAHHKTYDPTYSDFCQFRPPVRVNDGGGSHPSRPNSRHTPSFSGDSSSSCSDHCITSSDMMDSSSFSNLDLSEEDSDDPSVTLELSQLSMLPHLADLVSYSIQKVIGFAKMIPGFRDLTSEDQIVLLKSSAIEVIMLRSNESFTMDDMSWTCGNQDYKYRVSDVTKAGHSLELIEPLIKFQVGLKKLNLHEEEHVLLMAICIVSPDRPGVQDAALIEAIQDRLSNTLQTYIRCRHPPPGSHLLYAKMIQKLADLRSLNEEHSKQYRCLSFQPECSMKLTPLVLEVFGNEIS
Sequence of Retinoic acid receptor RXR-alpha (Homo sapiens) (P19793 whole entry, looked up): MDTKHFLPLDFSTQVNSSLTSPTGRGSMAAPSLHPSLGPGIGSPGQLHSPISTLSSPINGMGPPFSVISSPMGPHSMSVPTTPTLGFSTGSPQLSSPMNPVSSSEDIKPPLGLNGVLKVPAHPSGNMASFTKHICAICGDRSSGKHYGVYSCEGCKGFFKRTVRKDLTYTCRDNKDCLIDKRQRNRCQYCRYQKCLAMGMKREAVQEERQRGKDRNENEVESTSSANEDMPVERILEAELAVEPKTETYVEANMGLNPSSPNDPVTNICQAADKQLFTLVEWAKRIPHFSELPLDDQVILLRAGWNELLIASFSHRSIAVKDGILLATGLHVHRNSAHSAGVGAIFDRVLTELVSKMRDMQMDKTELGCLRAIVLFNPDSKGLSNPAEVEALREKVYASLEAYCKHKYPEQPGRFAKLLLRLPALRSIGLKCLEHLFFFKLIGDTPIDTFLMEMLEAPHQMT
Sequence of Peroxisome proliferator-activated receptor gamma (Homo sapiens) (P37231 whole entry, looked up): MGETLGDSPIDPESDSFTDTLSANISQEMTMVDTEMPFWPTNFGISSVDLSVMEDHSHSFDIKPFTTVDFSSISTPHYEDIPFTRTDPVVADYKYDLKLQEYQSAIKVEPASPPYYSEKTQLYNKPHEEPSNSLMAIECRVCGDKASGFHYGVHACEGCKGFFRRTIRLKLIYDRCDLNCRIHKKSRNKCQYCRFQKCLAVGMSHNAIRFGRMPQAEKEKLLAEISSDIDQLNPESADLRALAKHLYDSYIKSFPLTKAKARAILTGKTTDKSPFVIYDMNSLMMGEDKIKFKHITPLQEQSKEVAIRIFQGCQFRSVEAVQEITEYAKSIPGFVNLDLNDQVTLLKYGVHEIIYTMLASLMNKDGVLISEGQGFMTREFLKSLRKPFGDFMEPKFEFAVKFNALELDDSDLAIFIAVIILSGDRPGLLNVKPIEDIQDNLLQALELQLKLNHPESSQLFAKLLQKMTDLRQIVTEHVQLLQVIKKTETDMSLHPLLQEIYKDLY
Sequence of Nuclear receptor subfamily 1 group I member 2 (Rattus norvegicus) (Q9R1A7 whole entry, looked up): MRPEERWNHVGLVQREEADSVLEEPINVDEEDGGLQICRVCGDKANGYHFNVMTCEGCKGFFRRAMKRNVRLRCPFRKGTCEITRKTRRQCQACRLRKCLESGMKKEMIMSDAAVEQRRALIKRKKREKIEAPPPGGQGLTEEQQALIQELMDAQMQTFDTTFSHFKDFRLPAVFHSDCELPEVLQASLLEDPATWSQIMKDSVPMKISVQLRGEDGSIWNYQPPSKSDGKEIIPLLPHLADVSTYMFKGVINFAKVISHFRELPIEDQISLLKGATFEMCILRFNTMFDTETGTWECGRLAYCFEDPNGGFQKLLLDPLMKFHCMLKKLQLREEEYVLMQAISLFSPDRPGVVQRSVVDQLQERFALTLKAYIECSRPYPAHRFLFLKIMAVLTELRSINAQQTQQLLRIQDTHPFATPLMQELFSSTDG

COc1cc2c(cc1OC)C(C)NCC2 (stereo not given)
26%: max response [4, 30]
20%: max response [4, 29]
inactive: Potency [1] | Potency [2] | Potency [3] | activity change, negative = inhibition [4] 4.92% | outcome [5]

CC(C)N1C(=O)c2ccccc2NS1(=O)=O
17.2%: max response [4, 30]
-4.57%: max response [17]
inactive: Potency [1] | Potency [2] | activity change, negative = inhibition [4] 2.96% | Potency [6] | Potency [7] | activation [8] 4.24% | Potency [9] | outcome [10] | Potency [12] | outcome [13] | outcome [14] | outcome [16] | max response [18] 0.0964% | activity change % (negative = inhibition) [19] -1.01% | Potency [20] | activation [21] 2.08% | activation [22] -0.185% | outcome [23] | max response [24] 7.65% | max response [25] -4.24% | Potency [26] | max response [27] -1.76% | outcome [28]
55.3%: max response [11]
13.1%: max response [4, 29]
-6.21%: max response [15]
